Assay outcomes deposited in PubChem by National Center for Advancing Translational Sciences (NCATS).
BAZ2B block – qHTS Assay for Inhibitors of BAZ2B | AID 504333, 2011 | Bromodomain adjacent to zinc finger domain protein 2B (Homo sapiens), Q9UIF8 | AlphaScreen BAZ2B-H3K14Ac peptide displacement | Potency, µM (top dose mostly 114 µM), actives largely listed as inhibitors | 360,000 tested, 4.4% active; note: nearly all actives have a fitted effect of over 60% in size
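AlphaScreen displacement of biotin-H3(5-23)K14Ac peptide (50 nM final) from BAZ2B (50 nM final) in PBS pH 7.4, 0.01% Tween-20; complex preformed 30 min RT, then compounds (top 110 uM) 30 min RT, beads 20 min dark.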
JMJD2A Tudor – qHTS Assay for Inhibitors of JMJD2A-Tudor Domain | 390,000 tested, 4.4% active | Lysine-specific demethylase 4A (Homo sapiens), O75164 | AlphaScreen JMJD2A-Tudor / H3K4me3 peptide binding | Potency, µM (highest dose often 114 µM), most hits filed as inhibitors; note: nearly all actives have a fitted effect of over 50% in size
G9a inh – qHTS Assay for Inhibitors of Histone Lysine Methyltransferase G9a; Histone-lysine N-methyltransferase EHMT2 (Homo sapiens), Q96KQ7; G9a H3K9 monomethylation, AlphaScreen, 2 h; Potency, µM (doses to about 102 µM), hits mostly inhibitors; 350,000 tested, 8.8% active; note: nearly all actives have a fitted effect of over 75% in size
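Enzyme 20 nM + cpd, 15 min RT; add b-H3K9 pep 500 nM / SAM 20 uM; 2 h RT; anti-H3K9me1 Ab 0.5 ug/mL + SA donor / anti-rabbit acceptor beads 20 ug/mL each, 10 min; AlphaScreen read.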
HP1b binding inh – HTS for Inhibitors of HP1-beta Chromodomain Interactions with Methylated Histone Tails | Chromobox protein homolog 1 (Homo sapiens), P83916 | AlphaScreen HP1-beta / biotin-H3K9me3 peptide binding | Potency, µM (doses to about 114 µM), actives largely listed as inhibitors | 390,000 tested, 0.56% active | AID 540317, 2011; note: nearly all actives have a fitted effect of over 70% in size
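Compound inhibition of the preformed complex between 50 nM HP1-beta and 50 nM biotinylated H3K9me3 peptide was read by AlphaScreen. Buffer was PBS pH 7.4 with 0.01% Tween-20. Incubations ran 30 min at room temperature, with 10 ug/mL donor/acceptor beads.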
Sfp inh – qHTS Assay for Inhibitors of Bacillus subtilis Sfp phosphopantetheinyl transferase (PPTase); 4'-phosphopantetheinyl transferase ffp (Bacillus subtilis), Q9F4F7; Biochemical Sfp PPTase activity, qHTS; Potency, µM, most hits filed as inhibitors; 310,000 tested, 3.5% active; AID 1490, 2009;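 note: the enzyme is Sfp with the accession as filed and its product quenches rhodamine fluorescence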
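With Hepes-Na pH 7.6 buffer containing 10 mM MgCl2, Sfp (15 nM) modified BHQ-2-YbbR (12.5 uM) using rhodamine-CoA (5 uM). Two reads 30 minutes apart at 525/598 nm yielded each well's rate.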
PLK1 PBD block – qHTS for Inhibitors of PLK1-PDB (polo-like kinase 1 - polo-box domain): Primary Screen; Serine/threonine-protein kinase PLK1 (Homo sapiens), P53350; Plk1 PBD binding of FITC phosphopeptide, fluorescence polarization; Potency, µM, usual class: inhibitors; 360,000 tested, 2.8% active; note: series mostly up to about 57 µM; nearly all actives have a fitted effect of over 65% in size
Numbers stand for hits; 0 = inactive; ? = inconclusive; - = not tested or not shown; [ ] = another dose, or the depositor's remark. An excerpt weighted towards active compounds, which were near 12% of everything screened. Calls come from the whole dose curve; as a rule, active = well fitted curve in the direction sought with a large enough effect; inconclusive = small, poorly fitted or top-dose-only effect, or another doubt; inactive = no such curve, though single readings can be large; an effect the other way counts as inactive or inconclusive.

SMILES	BAZ2B block	JMJD2A Tudor	G9a inh	HP1b binding inh	Sfp inh	PLK1 PBD block
Nc1nnn(CC(=O)N/N=C/C=C/c2ccccc2)n1	0	0	?	0	0	0
COc1cc(NC(=O)Cc2ccccc2)ccc1NC(=O)c1ccccc1	0	0	0	0	0	0
COc1cc(C2C3=C(CC(C)(C)CC3=O)N(C)C3=C2C(=O)CC(C)(C)C3)cc(Br)c1O	0	0	71µM	0	0	0
COc1ccc(CNc2cccc3[nH]c(C(F)(F)F)nc23)cc1	?	?	0[2.33 µM]	0	0	0
CN(C)c1cccc(NC(=O)c2cccc3ccccc23)c1	28µM	22µM	32µM	50µM	0	0
C(=N\Nc1nc(N2CCCCC2)nc(N2CCCCC2)n1)/c1c[nH]c2ccccc12	39.8µM	35.5µM	?	0	0	0
CC(=NNS(=O)(=O)c1cccc([N+](=O)[O-])c1)c1ccc(-n2ccnc2)cc1	-	0	-	0	-	18.9µM
CCCC1(C(=O)OCC)NC(c2ccc(N(C)C)cc2)C2C(=O)N(c3ccc(OCC)cc3)C(=O)C21 (stereo unspecified)	?	?	50µM	0	0	0
CCN(CC)c1ccc(C2Nc3cccc4cccc(c34)N2)cc1	0	?	-	?	0	0
COc1ccc(C(=O)NNC(=S)NC(=O)c2cccnc2)cc1	0	0	13µM	0	0	0
Cn1c(-c2ccc(C(C)(C)C)cc2)n[nH]c1=S	0	22µM	2µM	0	0	0
C=CCn1c(SCC2CCCCO2)nc2sc(CC)cc2c1=O (stereo unspecified)	0	0[11.4 µM]	0	0	0	27µM
COc1ccc(C2=NOC(C(=O)NCc3ccccc3)C2)cc1 (stereo unspecified)	0	?	-	0	0	27µM
